# Screening data (PubChem)
# This is a sample that favours compounds with a hit; in the whole collection about 4.2% have one here.
# MITF act – activators of MITF-driven TRPM1 promoter activity in SK-MEL-5 cells. SK-MEL-5 TRPM1-promoter luciferase, 24 h; % of positive control, neutral wells = 0. activation, % at 12.5 µM. hit rate 0.75% among 300,000. AID 588334;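 active means mean activation of at least 80% with every replicate also reaching 80%; inconclusive means mean reaches 80% but some replicate falls short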
# AHR act – human AHR activation; P35869; activation, % at 5 µM; hit rate 2.5% among 320,000; AHR-responsive luciferase reporter cells, luminescence; AID 2796; in the data active means activation above about 47%
# Target sequence (P35869 whole entry, looked up): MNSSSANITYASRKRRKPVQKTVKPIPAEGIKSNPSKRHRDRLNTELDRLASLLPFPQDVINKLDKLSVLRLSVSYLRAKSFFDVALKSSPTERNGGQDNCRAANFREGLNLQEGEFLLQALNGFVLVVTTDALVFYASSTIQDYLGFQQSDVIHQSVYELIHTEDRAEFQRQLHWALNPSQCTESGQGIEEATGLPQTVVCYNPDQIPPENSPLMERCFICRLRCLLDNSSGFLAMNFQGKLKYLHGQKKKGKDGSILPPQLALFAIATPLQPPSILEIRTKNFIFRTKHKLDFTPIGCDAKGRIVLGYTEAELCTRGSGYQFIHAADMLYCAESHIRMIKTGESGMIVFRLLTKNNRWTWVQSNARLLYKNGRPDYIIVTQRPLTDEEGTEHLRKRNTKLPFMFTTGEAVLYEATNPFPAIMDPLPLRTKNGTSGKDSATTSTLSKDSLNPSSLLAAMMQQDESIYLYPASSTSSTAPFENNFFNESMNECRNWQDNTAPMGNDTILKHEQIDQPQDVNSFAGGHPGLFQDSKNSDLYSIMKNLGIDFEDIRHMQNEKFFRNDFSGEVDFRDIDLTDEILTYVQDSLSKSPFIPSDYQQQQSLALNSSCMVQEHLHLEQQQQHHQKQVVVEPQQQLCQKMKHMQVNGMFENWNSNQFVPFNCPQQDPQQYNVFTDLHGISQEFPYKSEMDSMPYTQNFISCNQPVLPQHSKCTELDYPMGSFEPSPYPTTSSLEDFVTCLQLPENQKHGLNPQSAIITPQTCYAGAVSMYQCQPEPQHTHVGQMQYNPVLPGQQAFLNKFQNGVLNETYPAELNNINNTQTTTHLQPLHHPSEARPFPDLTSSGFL
# GAA850 FXN act – activators of GAA850 frataxin (FXN) promoter; HEK293 lucGAA850 FXN promoter luciferase reporter, 24 h; percent of 10 µM SAHA response; activation, % at 6 µM; hit rate 0.56% among 360,000; AID 540364;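 active means activation above the average of all compounds screened plus 3 SD, cutoff fixed separately per campaign, cut at about 7.5% in these data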
# Wnt bcat act – Wnt/beta-catenin pathway activation. Wnt/beta-catenin reporter cell assay, activator, plate reader. activation, % at 9.35 µM. hit rate 1.2% among 300,000. AID 743398; in the data active means activation above about 30%, passing the limit was not always enough; inconclusive means no clear call, values can overlap the other calls
# esBAF inh – blocks esBAF chromatin remodeling in mouse ES cells; AID 602393; reporter increase, % at 12.5 µM; Bmi1-luciferase knock-in reporter, 24 h; 100% = twice the neutral-well signal; hit rate 2% among 350,000; in the data active means activation above about 40%; inconclusive means no clear call, values can overlap the other calls;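 further: a rise in the Bmi1 reporter signal indicates esBAF inhibition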
# Hits are given with their value; i = inactive; ? = inconclusive; nt = no result given.
SMILES,MITF act,AHR act,GAA850 FXN act,Wnt bcat act,esBAF inh
Cc1ccc2c(c1)c(C)c(C)n2CC(O)Cn1nc(C)cc1C (stereo not given),i,61,i,i,i
COC(=O)C[C@@H]1C=C[C@@H](NS(=O)(=O)c2ccccc2F)[C@@H](CO)O1,nt,nt,nt,nt,i
CCCNC(=O)C(=O)NCc1ccccn1,i,i,i,i,nt
N#Cc1ccccc1OCC(=O)OCC(=O)NC1CCCCC1,i,nt,i,i,i
O=C(Nc1ccccc1)c1cc2ccccc2c(=O)s1,i,i,i,nt,nt
C[C@@H](NC(=O)C[C@@H]1CC[C@@H]2[C@H](COC[C@@H](O)CN2Cc2cc(F)ccc2F)O1)c1ccccc1,nt,nt,nt,nt,i
O=C1Nc2ccccc2O/C1=C\c1ccccc1Br,i,53,i,i,i
CC(=O)Nc1cccc(NC(=O)CSc2ncc(C(=O)Nc3ccc(F)cc3)c(=O)n2C)c1,i,65.8,i,i,i
CC(C)C#Cc1cnc2c(c1)C(=O)N([C@H](C)CO)C[C@H](C)[C@H](CN(C)C(=O)Nc1cc(F)ccc1F)O2,nt,nt,nt,nt,i
Cc1cccc(C(=O)Nc2ccc3ccccc3c2)c1,i,i,i,i,47
C[C@H](CO)N1C[C@H](C)[C@@H](CN(C)C(=O)C2CCCCC2)Oc2ncc(-c3cccc(F)c3)cc2C1=O,nt,nt,nt,nt,i
Cc1cc(C(F)(F)Cl)n2ncc(-c3ccccn3)c2n1,i,64,i,i,61
Cc1cc(SCC(=O)c2ccc(Cl)cc2)nc(=O)[nH]1,i,i,i,40,i
O=C(/C=C/c1cccc2ccccc12)N1CCOCC1,i,i,i,37,nt
c1csc(-c2noc(COc3ccc4c(c3)CCCC4)n2)c1,140.3,i,i,35.7,i
Cc1ccc(NC(=O)c2snc3ccc(Cl)cc23)cc1C,i,i,i,48,nt
COc1cccc(OCc2cc(/C=N/NC(=O)c3ccn[nH]3)ccc2OC)c1,i,63,i,nt,nt
CC(=O)N1CCN(c2ccccc2NC(=O)c2ccc(C#N)cc2F)CC1,i,71.4,i,i,nt
CC(=O)c1c(C)[nH]c(C(=O)Nc2ccc(F)c(F)c2F)c1C,i,62,i,i,i
CC(C)NC(=O)CC(=O)N/N=C/c1ccc(Br)cc1,i,53.1,i,i,i
c1ccc(NC2=Nc3cccc4cccc2c34)cc1,i,i,i,i,i
C[C@H]1CN([C@@H](C)CO)C(=O)c2cccc(NC(=O)Nc3ccc(F)cc3)c2O[C@@H]1CN(C)C(=O)Nc1ccc(F)cc1,nt,nt,nt,nt,i
Cn1c(SCC(=O)NCc2ccc3c(c2)OCO3)ncc(C(=O)Nc2ccc(F)cc2)c1=O,i,48.6,i,i,nt
O=C(CSC1=NS(=O)(=O)c2ccccc21)Nc1ccccc1,i,i,i,i,50
CCc1cc(CNC(=O)c2cc(COc3ccc(C)nc3)on2)on1,i,i,i,i,60
SMILES,MITF act,AHR act,GAA850 FXN act,Wnt bcat act,esBAF inh
CC(C)CC1NC(=O)N(CC(=O)c2ccc3c(c2)OCCO3)C1=O (stereo not given),nt,i,i,33.1,i
COc1cc(NC(=O)c2c(F)c(F)c(F)c(F)c2F)c(OC)cc1Cl,i,i,i,nt,i
Cc1cc(C)cc(NC(=O)COC(=O)c2cccc(S(=O)(=O)N3CCCCC3)c2)c1,i,i,i,33,i
CC(=O)c1sc(-c2ccccn2)nc1C,nt,i,nt,nt,nt
O=C(C[C@@H]1C=C[C@@H](NC(=O)c2cccnc2)[C@@H](CO)O1)NCc1ccc(Cl)c(Cl)c1,nt,nt,nt,nt,i
Cc1ccc2[nH]c(-c3cccc(F)c3)cc(=O)c2c1,i,50.2,i,i,i
O=C(COC(=O)c1cccc(N2C(=O)C3CC=CCC3C2=O)c1)c1ccccc1 (stereo not given),i,i,i,i,i
Cc1[nH]nc(Nc2ccc(C(C)C)cc2)c1[N+](=O)[O-],113.6,i,i,i,93.1
O=C(Cc1ccccc1)NC(=S)Nc1ccc2oc(-c3ccccc3F)nc2c1,125,i,i,nt,i
CC(C)NC(=O)N(C)C[C@H]1Oc2cc(C3=CCCC3)ccc2S(=O)(=O)N([C@@H](C)CO)C[C@H]1C,nt,nt,nt,nt,i
Nc1cc(Nc2ccc(Br)cc2)nc(N)n1,?,62,i,39,nt
Cc1c(C(=O)Nc2nc3ccccc3[nH]2)oc2ccccc12,i,67.9,i,i,nt
CS(=O)(=O)Nc1ccc(N2CCN(c3ccc(C(F)(F)F)cn3)CC2)nc1,nt,i,i,i,nt
Cc1[nH]c2ccccc2c1/C=N/Nc1ccc(F)cc1F,nt,78,nt,nt,nt
Cc1noc(C)c1NC(=O)Nc1ccc2c(c1)C(=O)N([C@@H](C)CO)C[C@@H](C)[C@@H](CN(C)S(=O)(=O)c1ccc(Cl)cc1)OCCCC[C@H](C)O2,nt,nt,nt,nt,i
C/C(=N\Nc1ccc(F)cc1F)c1ccc(Br)s1,i,54,i,i,i
Cn1cccc1C(=O)NCCc1ccccc1,i,i,i,i,i
COc1nc(Nc2cccc([N+](=O)[O-])c2)nc(OC)n1,i,i,i,i,nt
C#CCn1cccc(C(=O)Nc2ccc(OC)cc2)c1=O,i,i,i,i,53
CCc1ccc2c(c1)NC(=O)C2(C)Cc1ccc(F)cc1 (stereo not given),nt,nt,i,i,i
Cc1ccccc1NC(=O)Nc1ccccn1,nt,i,i,i,i
Cc1ccc(OCc2cc(C(=O)N3CCN(C4CCCCC4)CC3)no2)cc1C,i,i,i,i,55.2
O=C(Nc1ccc2c(c1)OCO2)N1CCN(c2ccc(F)cc2)CC1,i,58.0,i,i,nt
COc1ccc(C2=Cc3ccc(OC(C)=O)cc3OC2)cc1,103.5,nt,i,i,78.3
COc1cccc(C#Cc2cnc3c(c2)C(=O)N([C@@H](C)CO)C[C@H](C)[C@H](CN(C)C)O3)c1,nt,nt,nt,nt,i
SMILES,MITF act,AHR act,GAA850 FXN act,Wnt bcat act,esBAF inh
O=C(N/N=C/c1ccc2c(c1)OCO2)C1CC1,i,67,i,i,nt
CO[C@H]1CN(C)C(=O)c2cc(NC(=O)c3ccccc3F)ccc2OC[C@@H](C)NC[C@@H]1C,nt,nt,nt,nt,i
CN(C)C(=O)C[C@H]1CC[C@@H]2[C@@H](COc3ccc(NC(=O)NCc4ccccc4)cc3C(=O)N2C)O1,nt,nt,nt,nt,i
Cc1cc2ncn(/N=C/c3ccc4c(c3)OCO4)c2cc1C,i,55,i,i,nt
COc1cccc(S(=O)(=O)Nc2ccc3c(c2)[C@@H]2C[C@@H](CC(=O)O)O[C@H](CO)[C@@H]2O3)c1,nt,nt,nt,nt,i
Cc1ccc(/C=N\NC(=O)c2csnn2)cc1,nt,49,i,i,i
O=[N+]([O-])c1ccc(Cl)c(S(=O)(=O)Nc2cccc(-c3ccc(N4CCOCC4)nn3)c2)c1,86,i,i,i,i
O=C1C(Cl)=C(Nc2ccccc2O)C(=O)N1c1ccccc1,nt,55,i,55,i
[O-][n+]1c2ccccc2c2n1CCCN=C2c1ccc(Cl)cc1,i,51.0,i,i,nt
Cc1cccc(NC(=O)c2cccnc2)c1C,i,i,i,i,i
Cc1cc(C)c2c(N)c(C(=O)N/N=C/c3ccccc3)sc2n1,nt,i,i,46.9,45.8
CC1=C(CC(=O)c2ccccc2)C(=O)c2ccccc2C1=O,i,48.2,i,i,i
O=C(N/N=C\c1ccc(-c2ccccc2[N+](=O)[O-])o1)C1COc2ccccc2O1 (stereo not given),i,65,i,nt,nt
O=C(C[C@@H]1C=C[C@H](NC(=O)Nc2ccc(C(F)(F)F)cc2)[C@H](CO)O1)NCc1ccccn1,nt,nt,nt,nt,i
